# According to the OligoGym collection:
# Target: MAPK4
# Test: pooled miR-30 sensor sort-seq; sequence = guide strand
# Conditions: shRNA
# Further: reference of the scale not given here.
row,Sequence,sensor-assay potency score (higher = more potent)
1,TAAGTTTCTAATGTGTTGCAGG,-0.429
2,TCTGAATAAAAGAACATCGAAT,-0.719
3,TAATGCTGATCAACGATCCTTG,0.275
4,TTAGTAGTTATAACAATTCCTC,-0.514
5,TTGCTGTTGACACCTCTCTTTT,-1.31
6,TTGTAGTCGCAGGAGCGCCCGT,-1.23
7,TTCTTCACAGCGACCTTCCGGC,0.22

# Target: MAPKAPK2
# Test: as above
# Conditions: shRNA
row,Sequence,sensor-assay potency score (higher = more potent)
1,TTTATCTTGATCTGCTCGTAGT,-0.523
2,TCGTACACATCCACGATCCGTA,0.149
3,TTTTATCTTGATCTGCTCGTAG,0.563
4,TTCTCTTTCTGTGAATGCCTGG,-0.0857
5,TTTTTATCTTGATCTGCTCGTA,0.0929
6,TCCTCTGATACTTCTGACCATT,-1.62
7,TTGATCTGCAGGCCGGACTTGA,-0.944
8,TTTGTTGATTGCATGATCCAAG,-0.653
9,TTGTAGTCATCGATGATGGCGT,-0.252
10,TTGATTGCATGATCCAAGGGTG,-0.156
11,TTTTTTATCTTGATCTGCTCGT,0.773
12,TTGAAGATCTGCAAAACTTTGC,0.0666

# Target: MAPKAPK5
# Test: as above
# Conditions: shRNA
row,Sequence,sensor-assay potency score (higher = more potent)
1,TCTGACTCCACTCTTCCTCTGG,0.0951
2,TAGTCGATCTACTTTATCTGTG,-0.684
3,TTTACACAGACTCTAACTGGAC,-0.371
4,TATCTGTGAATCCACGACCATT,-1.59
5,ATAATCTGAACTATGTTTGGGT,0.519
6,TTGCTCTTCTATCACCTGCTTC,-0.717
7,TATTCTTCTAAAATGGAAGTTT,-0.731
8,TTTCTTCGCATATCCTTTGGGA,-0.249
9,TAACTGGACCACTAATTCCAGC,-1.31
10,TATGATGCCAGATTTCTCCTTC,0.745
11,TTAGTCGATCTACTTTATCTGT,-0.383
12,TTCAATAATCTGAACTATGTTT,-0.32

# Target: MARCH9
# Test: as above
# Conditions: shRNA
row,Sequence,sensor-assay potency score (higher = more potent)
1,TGAAAGAGCAGATCCTGTCGTT,0.563
2,TATGGCAGCAATCTGGACCTTC,-0.025
3,TGCAAGATTGTATAACCGCAGC,-1.34
4,TAGTACTCCTCCTCGTCGCCGT,-0.394
5,TAATTTAGGACCTTCCACTGCT,0.933
6,TAGCAGAGCTCACAGCTCCAGG,-0.864
7,TTGTCCAGCTGGTACCTCCAGC,-0.754
8,ATACATGCCGTAGCAGATCTGA,-0.925
9,TACTTGAAGTAGCAGAGCTCAC,-1.11
